Data as given in the supplement of paper PMC10646978.
± gives the standard deviation.

Key:
Conditions in all cases: modulator concentration 10 µM
[1] = system: RAW-Dual (murine macrophage reporter line); assay: NF-kB reporter (SEAP) activity fold change vs agonist alone; higher = enhanced NF-kB activity
Outline: (§1)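 RAW-Dual murine macrophage reporter cells were plated at 50 000 per well in 384-well plates, pin-transferred compound to 10 μM final, and pre-incubated for 1 hour at 37 °C before a PRR agonist was added and the cells incubated overnight. NF-κB activity was read from supernatant SEAP with QUANTI-Blue at 620 nm absorbance, and IRF activity from Lucia luciferase with QUANTI-Luc by luminescence. Each signal was expressed as fold change by dividing by the mean agonist-only control on the same plate. Two replicate plates were averaged, with errors obtained by propagation.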

[2] = system: RAW-Dual (murine macrophage reporter line); assay: IRF reporter (Lucia luciferase) activity fold change vs agonist alone; higher = enhanced IRF activity
Outline: as §1

[3] = system: RAW-Dual (murine macrophage reporter line); assay: viability score (confluency relative to resting cells, overnight) (fraction); higher = more viable, active = viable (0.7 or more)
Outline: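 Overnight exposure to 10 μM final compound was carried out on RAW-Dual macrophages in 384-well plates. IncuCyte software generated two confluency masks over all wells imaged with IncuCyte. The viability score gives confluency in relation to resting cells. A compound met the cutoff if each mask exceeded 70% of resting cells.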

[4] = agonist: CpG ODN 1826 0.5 ug/mL

Compound	NF-kB reporter [1, 4]	NF-kB reporter ([1]; agonist: LPS 0.1 ug/mL)	NF-kB reporter ([1]; agonist: MPLA […])	IRF reporter ([2]; agonist: 3'3'-cGAMP 10 ug/mL)	IRF reporter ([2]; agonist: LPS 0.1 ug/mL)	IRF reporter ([2]; agonist: MPLA […])	viability score [3]
CCN(CC)Cc1cc(Nc2ccnc3cc(Cl)ccc23)ccc1O.Cl.Cl	0.199 ± 0.011	0.753 ± 0.073	0.774 ± 0.046	1.19 ± 0.075	1.03 ± 0.11	1.47 ± 0.16	0.873 (active)
O=c1cc(-c2ccc(O)c(O)c2)oc2cc(O)cc(O)c12 [Prestw-870]	1.08 ± 0.18	1.21 ± 0.12	2 ± 0.16	0.181 ± 0.0054	0.663 ± 0.14	0.61 ± 0.065	0.995 (active)
CCOc1ccc(S(=O)(=O)NC(C)(C)C)cc1C	0.972 ± 0.081	0.852 ± 0.072	1.13 ± 0.12	0.971 ± 0.044	1.38 ± 0.082	1.53 ± 0.14	0.868 (active)
CC(C)c1ccc(OCC(=O)NCc2nnc3n2CCC(C(F)(F)F)C3)cc1 (stereo not drawn)	1.24 ± 0.094	1.05 ± 0.08	0.988 ± 0.06	0.99 ± 0.074	1.1 ± 0.075	1.05 ± 0.13	0.996 (active)
CC(=O)Oc1ccc(C(=O)Nc2ccccc2Br)cc1	0.856 ± 0.068	1.01 ± 0.092	0.877 ± 0.066	0.953 ± 0.049	1.08 ± 0.2	0.904 ± 0.26	0.992 (active)
Cc1cccc(CSc2nn3c(=O)c(C)nnc3s2)c1	1.06 ± 0.086	0.937 ± 0.1	0.907 ± 0.085	0.925 ± 0.031	1.25 ± 0.2	1.26 ± 0.25	1.01 (active)
COC(=O)C1=CN(CC2CCCO2)C=C(C(=O)OC)C1c1ccccc1OC (stereo not drawn)	0.826 ± 0.066	0.849 ± 0.059	1.3 ± 0.37	0.996 ± 0.059	1.34 ± 0.094	1.41 ± 0.16	1.02 (active)
Ic1cccc(Cn2nnc(-c3ccccc3)n2)c1	0.76 ± 0.06	0.98 ± 0.048	1.38 ± 0.15	0.872 ± 0.04	1.28 ± 0.12	1.51 ± 0.18	1.01 (active)
COC(=O)C1=CN(CC2CCCO2)C=C(C(=O)OC)C1c1ccc(Cl)cc1 (stereo not drawn)	0.999 ± 0.19	0.992 ± 0.11	1.44 ± 0.54	0.94 ± 0.025	1.04 ± 0.13	1.07 ± 0.11	1 (active)
Cc1ccc(C2=NN3C(=N)C(=Cc4c[nH]c5ccccc45)C(=O)N=C3S2)cc1	0.997 ± 0.079	1.03 ± 0.065	0.932 ± 0.058	0.974 ± 0.024	1.38 ± 0.2	1.12 ± 0.21	1.01 (active)
O=C(O)CCCCCN1C(=O)C(=Cc2cn(-c3ccccc3)nc2-c2cccs2)SC1=S	1.02 ± 0.063	1.12 ± 0.12	1.01 ± 0.059	1.03 ± 0.038	1.27 ± 0.082	1.06 ± 0.11	1 (active)
N#CC[C@@H](C1CCCC1)n1cc(-c2ncnc3[nH]ccc23)cn1	1.95 ± 0.28	0.915 ± 0.29	0.914 ± 0.051	0.164 ± 0.0051	0.359 ± 0.081	0.595 ± 0.067	0.999 (active)
O=C(Cn1cc(S(=O)(=O)c2ccc(F)cc2)c2ccccc21)N1CCCCCC1	0.825 ± 0.12	0.902 ± 0.073	1.02 ± 0.055	0.847 ± 0.071	1.2 ± 0.19	1.3 ± 0.48	0.972 (active)
Nc1nnc(C(=O)O)[nH]1	1.04 ± 0.083	1.14 ± 0.08	1.03 ± 0.043	1.06 ± 0.2	1.03 ± 0.1	1.23 ± 0.19	1 (active)
